{"source": "PubChem BioAssay (Tox21)", "note": "Inconclusive results are not listed. Where a call stands in place of a potency, no number is given. Activity calls are given as the source filed them. Calls come from the whole dose curve; as a rule, active = well fitted activation curve with a large enough effect in the repeat runs; inconclusive = weak or mixed curves; inactive = no such curve, though single readings can be large or run the other way.", "data": [{"molecular_target": "Nuclear receptor subfamily 1 group I member 3 (Homo sapiens) (UniProt Q14994)", "sequence (Q14994 whole entry, looked up)": "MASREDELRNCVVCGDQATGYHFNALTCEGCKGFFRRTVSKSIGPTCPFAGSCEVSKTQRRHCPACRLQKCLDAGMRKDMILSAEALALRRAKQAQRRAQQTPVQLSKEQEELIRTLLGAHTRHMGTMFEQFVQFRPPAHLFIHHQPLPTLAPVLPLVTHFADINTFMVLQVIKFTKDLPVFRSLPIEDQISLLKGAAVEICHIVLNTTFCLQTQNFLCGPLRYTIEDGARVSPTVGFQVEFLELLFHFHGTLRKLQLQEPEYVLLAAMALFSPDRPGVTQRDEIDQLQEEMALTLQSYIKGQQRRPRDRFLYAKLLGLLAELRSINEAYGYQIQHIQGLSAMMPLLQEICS", "assay": "qHTS assay to identify small molecule agonists of the constitutive androstane receptor (CAR) signaling pathway (AID 1224839);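 note: HepG2 cells stably carrying human CAR and a CYP2B6 luciferase reporter; nearly all actives have a fitted effect of over 15% in size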", "conditions": "HepG2 hCAR CYP2B6-luciferase, agonist mode, 24 h; series mostly up to 92.4 µM", "text": "National Center for Advancing Translational Sciences [NCATS] NIH Chemical Genomics Center [NCGC] U.S. Environmental Protection Agency [EPA] National Institutes of Environmental Health Sciences [NIEHS] National Toxicology Program [NTP] Assay overview: The constitutive androstane receptor (CAR) is a nuclear receptor which regulates multiple drug metabolizing enzymes (DMEs) and transporters. Activating CAR will generally increase the transcription and subsequent translation of CYP2B6 and CYP3A4. These two DMEs represent about 50% of the drug metabolizing potential in the body. […] Recently, there have also been studies performed indicating CARs role in energy metabolism and cancer therapy. Therefore, inducing CARs activity could have a potential effect on diabetes and cancer. Identifying environmental toxins and compounds which modulate CAR, through the use of the Tox21 10K compound collection, will be an important step in determining the toxicity and potential therapeutic effects these factors will have on the human body.\nAssay Protocol Summary: A double-stable (hCAR and CYP2B6-2.2kb) transfected cell line, derived from human hepatoma (HepG2) cells, was utilized for the duration of the quantitative high-throughput screens. The HepG2-CYP2B6-hCAR cells suspended in DMEM culture medium supplemented with 10% FBS, 5 ug/mL blasticidin, 0.5 mg/mL geneticin, 100 U/mL penicillin and 100 ug/mL streptomycin were dispensed at 2500 cells/4 uL/well in 1536-well white solid bottom plates using a Multidrop Combi. After the assay plates were incubated at 37 C/5% CO2 for 4 hrs, 23 nL of compounds at 15 concentrations (from 5-48 columns) or positive control (from 1 to 4 columns) were transferred to the assay plates using a Pintool station. One uL of PK11195, was added using a Flying Reagent Dispenser to generate a final concentration of 0.75 uM PK11195 inside each well. After a 24 hr incubation period at 37 C/5% CO2, four uL of ONE-Glo reagent was added into the assay plates using a Flying Reagent Dispenser. After a 30 min incubation period at room temperature, the luminescence intensity in the assay plates was measured using a ViewLux plate reader.", "values": [{"compound": "CO/N=C(/C(=O)N[C@@H]1C(=O)N2C(C(=O)OCOC(=O)C(C)(C)C)=C(C)CS[C@H]12)c1csc(N)n1", "Potency": "inactive"}, {"compound": "C1CN(CCOCCN2CCOCC2)CCO1", "Potency": "inactive"}, {"compound": "CCOc1ccc(C(=O)OCCN(CC)CC)cc1", "Potency": "inactive"}, {"compound": "Cc1sccc1Br", "Potency": "inactive"}, {"compound": "Cc1cccn2c(=O)c(-c3nnn[nH]3)cnc12", "activation": "2.7% [at 19 µM] (inactive)"}, {"compound": "ClC(Cl)(Br)Br", "Potency": "inactive"}, {"compound": "CCOC(=O)[C@H](CCc1ccccc1)N[C@@H](C)C(=O)N1[C@H](C(=O)O)C[C@@H]2CCC[C@@H]21", "Potency": "inactive"}, {"compound": "C=COCC1CCC(CO)CC1", "note": "(stereo not given)", "Potency": "inactive"}, {"compound": "CC(C)(O)C(=O)c1ccccc1", "Potency": "inactive"}, {"compound": "CCOC(=O)c1c(C)n(C)c2ccc(O)cc12", "Potency": "inactive"}, {"compound": "OC(CCN1CCCCC1)(c1ccccc1)C1CC2C=CC1C2", "note": "(stereo not given)", "Potency": "inactive"}, {"compound": "CCCCOCCOCCOCCCC", "Potency": "inactive"}, {"compound": "CCn1ccnc1CC1COc2ccccc2O1", "note": "(stereo not given)", "Potency": "inactive"}, {"compound": "CC(C[N+](C)(C)C)OC(N)=O", "note": "(stereo not given)", "Potency": "inactive"}, {"compound": "CN1CCCC1", "Potency": "inactive"}, {"compound": "N=C(N)c1ccc2cc(OC(=O)c3ccc(N=C(N)N)cc3)ccc2c1", "Potency": "inactive"}, {"compound": "CCO[Si](CCC1CCC2OC2C1)(OCC)OCC", "note": "(stereo not given)", "Potency": "inactive"}, {"compound": "C[N+](C)(C)CCCCCC[N+](C)(C)C", "Potency": "inactive"}, {"compound": "COc1cc(C(=O)N2CCCCCCC2)cc(OC)c1OC", "Potency": "inactive"}, {"compound": "COc1ccccc1OCC(O)CN1CCN(CC(=O)Nc2c(C)cccc2C)CC1", "note": "(stereo not given)", "Potency": "inactive"}, {"compound": "CCOC(=O)c1cccc(N)c1", "Potency": "inactive"}, {"compound": "CC(C)(CC(=O)O)C(=O)O", "Potency": "inactive"}, {"compound": "C[C@H]1C[C@@H](O)CC(C)(C)C1", "Potency": "inactive"}, {"compound": "C=C(C)CS(=O)(=O)O", "Potency": "inactive"}, {"compound": "NC(=O)COCCN1CCN(C(c2ccccc2)c2ccc(Cl)cc2)CC1", "note": "(stereo not given)", "Potency": "inactive"}, {"compound": "CCCCCOC(=O)CCCCC", "Potency": "inactive"}, {"compound": "O=C1CC2CC1C1CCCC21", "note": "(stereo not given)", "Potency": "inactive"}, {"compound": "O=Cc1cccc([N+](=O)[O-])c1", "Potency": "inactive"}, {"compound": "CN1CCN(c2cc3c(cc2F)c(=O)c(C(=O)O)cn3-c2ccc(F)cc2)CC1", "Potency": "inactive"}, {"compound": "NC(=O)c1ccc(N)cc1", "Potency": "inactive"}, {"compound": "CCN(CC)CCOCCOC(=O)C1(c2ccccc2)CCCC1", "Potency": "inactive"}, {"compound": "OCCOc1ccc(OCCO)cc1", "Potency": "inactive"}, {"compound": "CCCCC/C=C\\CCC=O", "Potency": "inactive"}, {"compound": "COC(=O)CCSCCC(=O)OC", "Potency": "inactive"}, {"compound": "c1ccc([C@H]2CN3CCSC3=N2)cc1", "Potency": "inactive"}, {"compound": "C[N+](C)(C)CC(O)CC(=O)[O-]", "note": "(stereo not given)", "Potency": "inactive"}, {"compound": "CN1C(=O)N(C)C(O)C1O", "note": "(stereo not given)", "Potency": "inactive"}, {"compound": "Cc1cccc(C)c1NC(=O)C(C)N", "note": "(stereo not given)", "Potency": "inactive"}, {"compound": "CN1CCC(=C2c3ccccc3CC(=O)c3sccc32)CC1", "Potency": "inactive"}, {"compound": "CC/C=C\\CC/C=C/C(OCC)OCC", "Potency": "inactive"}]}]}
